Results with a measured potency or affinity are listed apart. Records with an inconclusive call do not appear. Activity calls are given as the source filed them. How the calls were made is not given here.
test: HepG2 cell cytotoxicity, dose response, cytotoxicity control, plate reader, dry powder samples (AID 1159569); conditions: HepG2 cytotoxicity counterscreen; series mostly up to 50 µM; activity change, negative = cytotoxicity: at the top concentration

SMILES	activity change, negative = cytotoxicity
COc1ccc(NC(=O)N(C)C[C@H]2Oc3c(NC(=O)Nc4ccccc4)cccc3C(=O)N([C@@H](C)CO)C[C@H]2C)cc1	-9.45% (inactive)
Cc1ccc(S(=O)(=O)N(C)C[C@H]2OCc3ccccc3-c3c(n(C)c4ccccc34)C(=O)N([C@@H](C)CO)C[C@@H]2C)cc1	-21.5% (inactive)
CN1c2ccc(C#Cc3cccnc3)cc2[C@H]2[C@H](CCN2S(=O)(=O)c2ccc(F)cc2)[C@H]1CO	-33.4% [at 46 µM] (inactive)
C[C@@H]1CN([C@H](C)CO)C(=O)c2cccc(NC(=O)Nc3cccc4ccccc34)c2O[C@@H]1CN(C)C(=O)Nc1ccc(C(F)(F)F)cc1	-47% (inactive)
C/C=C/c1ccc2c(c1)[C@H]1[C@H](CCN1C(=O)c1ccc(F)cc1)[C@H](CO)N2	-28.2% (inactive)
CCCC#Cc1ccc([C@H]2[C@@H](CO)N(C(=O)C3CCCCC3)[C@H]2C#N)cc1	-36.5% (inactive)
CCCC#Cc1ccc2c(c1)O[C@H](CN(C)C(=O)Nc1ccc(OC)cc1)[C@H](C)CN([C@H](C)CO)S2(=O)=O	-25.5% (inactive)
COc1ccc(C#Cc2ccc3c(c2)O[C@H](CN(C)S(=O)(=O)c2ccccc2F)[C@@H](C)CN([C@H](C)CO)S3(=O)=O)cc1	-10.9% (inactive)
C[C@@H]1CN([C@@H](C)CO)C(=O)c2cccc(NC(=O)c3cnccn3)c2O[C@@H]1CN(C)Cc1ccc(-c2ccccc2)cc1	-23.5% (inactive)
Cc1ccccc1-c1ccccc1[C@H]1[C@@H](C#N)N(C(=O)c2ccccc2)[C@@H]1CO	-2.64% (inactive)
CC(C)(C)S(=O)N1Cc2cc(C(=O)NCc3ccc(Oc4ccccc4)cc3)nc(-c3cccc(-c4cccc(F)c4)c3)c2[C@@H]1CCO (stereo not given in full)	2.11% (inactive)
C[C@@H]1CN([C@@H](C)CO)C(=O)c2cccc(NC(=O)C3CC3)c2O[C@@H]1CN(C)C(=O)Nc1ccc(C(F)(F)F)cc1	-8.27% (inactive)
C[C@@H]1CN([C@H](C)CO)C(=O)c2cccc(NC(=O)c3nc4ccccc4s3)c2O[C@H]1CN(C)C(=O)Nc1ccc(C(F)(F)F)cc1	-16.7% (inactive)
O=C(c1ccccc1F)N1CC(=O)N2[C@H](CO)[C@H](c3ccc(-c4cccnc4)cc3)[C@H]2C1	-2.27% (inactive)
COc1ccc(C#Cc2cnc3c(c2)C(=O)N([C@H](C)CO)C[C@H](C)[C@H](CN(C)S(=O)(=O)c2cccc(F)c2)O3)cc1OC	-12.1% (inactive)
CC(C)CNC[C@@H]1[C@@H](c2ccccc2)[C@@H](CO)N1Cc1ccc(F)cc1	-28% (inactive)
CC(C)NC(=O)N1[C@@H](CO)[C@@H](c2ccccc2)C12CN(Cc1ccc(F)cc1)C2	-23.3% (inactive)
COc1ccc2c3c(n(C)c2c1)[C@@H](CO)N(C(=O)C1CCCC1)CC31CN(C(=O)Nc2cccc(F)c2)C1	-13.8% (inactive)
COc1ccc2c3c(n(C)c2c1)[C@@H](CO)N(C(=O)C1CC1)CC31CCN(C(=O)Nc2cccc(F)c2)CC1	-11.9% (inactive)
COc1ccc(NC(=O)N(C)C[C@@H]2Oc3c(NC(=O)c4nc5ccccc5s4)cccc3C(=O)N([C@@H](C)CO)C[C@H]2C)cc1	-23% (inactive)
COc1ccc(S(=O)(=O)Nc2ccc3c(c2)CC(=O)N([C@@H](C)CO)C[C@H](C)[C@H](CN(C)S(=O)(=O)c2ccc(OC)cc2)O3)cc1	-25.8% (inactive)
C[C@@H]1CN([C@@H](C)CO)S(=O)(=O)c2ccc(C#CC3CCCC3)cc2O[C@H]1CN(C)C(=O)Cc1ccncc1	-34.8% (inactive)
Cc1ccc(S(=O)(=O)N(C)C[C@H]2OCc3ccccc3-c3c(n(C)c4ccccc34)C(=O)N([C@H](C)CO)C[C@@H]2C)cc1	-40.5% (inactive)
COc1ccc2c3c(n(C)c2c1)[C@@H](CO)N(C(=O)C1CC1)CC31CN(C(=O)Nc2cccc(F)c2)C1	4.26% (inactive)
COc1ccc(NC(=O)N2CC3(C2)CN(C(=O)C2CCC2)[C@H](CO)c2c3c3ccc(OC)cc3n2C)cc1	-15.6% (inactive)
O=C(NC[C@@H]1CC[C@H]2[C@H](CN2Cc2cc(-c3ccccc3)on2)O1)c1ccc2c(c1)OCO2	8.46% (inactive)
C[C@H](CO)N1C[C@H](C)[C@@H](CN(C)C(=O)Nc2ccc(-c3ccccc3)cc2)OCc2ccccc2-c2c(n(C)c3ccccc23)C1=O	7.2% (inactive)
C[C@@H]1CN([C@@H](C)CO)C(=O)Cc2cc(NC(=O)Nc3ccc4c(c3)OCO4)ccc2O[C@@H]1CN(C)CC1CC1	-11.2% (inactive)
COc1cccc(CN2CC3(CCN(Cc4ccccn4)CC3)c3c([nH]c4cc(OC)ccc34)[C@@H]2CO)c1	-31% (inactive)
COc1ccc2c3c([nH]c2c1)[C@H](CO)N(S(=O)(=O)c1ccc(C)cc1)CC31CCN(C(=O)Cc2cccnc2)CC1	-5.11% (inactive)

Reference: PubChem BioAssay AID1159569 (Broad Institute, 2015)
